WRN helicase inh – WRN helicase (human) inhibition; Q14191; WRN helicase unwinding, fluorescent forked duplex, kinetic; Potency, µM (series often up to 114 µM), for the others: at the highest dose activity change, negative = inhibition, most hits filed as inhibitors; 360,000 compounds, 0.46% hits; also: % is scaled to controls: 0 for no effect and ±100 for the full control effect; nearly all actives have a fitted effect of over 55% in size
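WRN at 20 nM final preincubated with compound 15 min at room temperature; reaction started with 100 nM fluorophore/quencher forked duplex oligonucleotide and 2 mM ATP final. Unwinding followed kinetically by red fluorescence (ex 525, em 598 nm).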
FEN1 inhibitor – inhibitors of human flap endonuclease 1; P39748; Recombinant FEN1 flap cleavage, fluorescence, 15 min; Potency, µM (series often up to 114 µM), for the others: at the highest dose activity change, negative = inhibition, hits mostly inhibitors; 390,000 compounds, 0.35% hits; also: % is scaled to controls: 0 for no effect and ±100 for the full control effect; nearly all actives have a fitted effect of over 65% in size
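Reaction started by adding substrate (50 nM final) to 10 nM enzyme after 15 min room-temperature compound preincubation. Reads at 0 and 15 min, with data normalized and fitted to a four-parameter Hill equation.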
POLI inh – blocks human DNA polymerase iota activity; Potency, µM (doses to about 115 µM), for inactives: at the top dose activity, negative = inhibition, usual class: inhibitors; 390,000 compounds, 1% hits; Pol iota fluorescent replication assay, 10 min
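Pol iota at 10 nM preincubated 15 min with compounds at room temperature; reaction started with fluorescent substrate, 50 nM final. Fluorescence read kinetically at 0 and 10 min; buffer-only wells as negative control.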
Pol beta inh – DNA polymerase beta (human) inhibition. Potency, µM (top dose mostly 114 µM), for inactives: at the highest dose activity change, negative = inhibition, usual class: inhibitors. AID 485314. Pol beta primer extension/strand displacement, fluorescence kinetic. 340,000 compounds, 1.3% hits. P06746; also: % is scaled to controls: 0 for no effect and ±100 for the full control effect
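Reaction started by 50 nM substrate onto compound-treated Pol beta (10 nM, 15 min preincubation, room temperature); plates read at 0 min and 10 min. Normalized concentration-effect data fitted by four-parameter Hill equation.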
Pol eta inh – DNA polymerase eta (human) inhibition; Q9Y253; recombinant Pol eta, fluorescent DNA replication assay; Potency, µM (series often up to 114 µM), for inactives: at the highest dose activity change, negative = inhibition, hits mostly inhibitors; 390,000 compounds, 1.2% hits; AID 588591; also: % is scaled to controls: 0 for no effect and ±100 for the full control effect
Target sequence (Q9Y253 whole entry, looked up): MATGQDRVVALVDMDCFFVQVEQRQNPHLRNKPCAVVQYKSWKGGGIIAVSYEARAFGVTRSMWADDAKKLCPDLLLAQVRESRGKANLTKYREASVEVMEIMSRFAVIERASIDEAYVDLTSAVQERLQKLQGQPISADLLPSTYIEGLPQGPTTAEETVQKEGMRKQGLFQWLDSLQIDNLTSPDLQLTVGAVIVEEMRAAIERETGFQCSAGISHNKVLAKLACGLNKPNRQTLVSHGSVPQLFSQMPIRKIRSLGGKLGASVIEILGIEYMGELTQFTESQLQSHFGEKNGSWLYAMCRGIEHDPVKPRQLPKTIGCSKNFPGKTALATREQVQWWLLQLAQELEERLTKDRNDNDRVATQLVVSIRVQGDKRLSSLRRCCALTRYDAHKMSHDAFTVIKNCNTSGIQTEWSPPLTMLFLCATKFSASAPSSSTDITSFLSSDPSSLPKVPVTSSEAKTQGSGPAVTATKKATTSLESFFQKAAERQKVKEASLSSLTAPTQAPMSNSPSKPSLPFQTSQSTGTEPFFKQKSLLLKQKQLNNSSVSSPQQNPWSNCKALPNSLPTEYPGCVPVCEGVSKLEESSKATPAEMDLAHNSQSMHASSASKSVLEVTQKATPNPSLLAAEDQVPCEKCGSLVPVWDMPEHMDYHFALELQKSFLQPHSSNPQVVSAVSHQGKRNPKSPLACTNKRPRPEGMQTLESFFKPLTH
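Pol eta (10 nM) was preincubated with compounds for 15 min at room temperature, after which fluorescent replication substrate (50 nM final) was added to start the reaction. Fluorescence was read kinetically at 0 and 10 min.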
POLK inh – inhibitors of human DNA polymerase kappa; purified Pol kappa, fluorescent DNA synthesis assay, 10 min; Potency, µM (doses to about 107 µM), without a hit: at the top dose activity, negative = inhibition, most hits filed as inhibitors; 400,000 compounds, 0.53% hits; Q9UBT6; also: % is scaled to controls: 0 for no effect and ±100 for the full control effect
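Here, compound and 10 nM enzyme are combined for 15 min at room temperature; adding 50 nM substrate (final) starts DNA synthesis, tracked by fluorescence at 0 and 10 min against buffer-only wells.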
The depositor's hits bear a star; ? = inconclusive; nt = no result given; [ ] = remark or other dose. Compounds with a hit are over-represented: about 2.4% of the library has one in this group of screens. Calls follow the shape of the dose curve; as a rule, active = well fitted curve in the direction sought with a large enough effect; inconclusive = small, poorly fitted or top-dose-only effect, or another doubt; inactive = no such curve, though single readings can be large; an effect the other way counts as inactive or inconclusive. Potency is read from the fitted curve at half-maximal effect.

SMILES | WRN helicase inh | FEN1 inhibitor | POLI inh | Pol beta inh | Pol eta inh | POLK inh
COc1cccc(Nc2ncc3nc(C)c(=O)n(CCC#N)c3n2)c1 | nt | nt | nt | nt | nt | -9%[60.1 µM]
Nc1cc2c(cc1[N+](=O)[O-])OCCO2 | -14% | 2% | 23% | 2% | -21% | -2%
CSCC[C@H](NC(=O)[C@H](CC(C)C)NC(=O)[C@H](Cc1c[nH]c2ccccc12)NC(=O)[C@H](CCC(N)=O)NC(=O)[C@@H](NC(=O)[C@H](Cc1ccccc1)NC(=O)[C@H](CC(=O)O)NC(=O)[C@H](CCC(N)=O)NC(=O)[C@H](C)NC(=O)[C@H](CCCNC(=N)N)NC(=O)[C@H](CCCNC(=N)N)NC(=O)[C@H](CO)NC(=O)[C@H](CC(=O)O)NC(=O)[C@H](CC(C)C)NC(=O)[C@H](Cc1ccc(O)cc1)NC(=O)[C@H](CCCCN)NC(=O)[C@H](CO)NC(=O)[C@H](Cc1ccc(O)cc1)NC(=O)[C@H](CC(=O)O)NC(=O)[C@H](CO)NC(=O)[C@@H](NC(=O)[C@H](Cc1ccccc1)NC(=O)[C@@H](NC(=O)CNC(=O)[C@H](CCC(N)=O)NC(=O)[C@H](CO)NC(=O)[C@@H](N)Cc1cnc[nH]1)[C@@H](C)O)[C@@H](C)O)C(C)C)C(=O)N[C@@H](CC(N)=O)C(=O)N[C@H](C(=O)O)[C@@H](C)O | nt | nt | nt | nt | nt | -11%[60.1 µM]
O=C(Nc1nnc(SCc2ccccn2)s1)C1CC(=O)N(c2ccc(F)cc2)C1 (configuration not stated) | ? | -1% | ? | ? | 25µM* | -12%
CN(C)c1ccc(N=Nc2ccccc2C(=O)O)cc1 | nt | -5% | -3% | nt | nt | -19%
c1ncc2snnc2n1 | nt | -1% | ? | nt | nt | -10%
COc1ccc(N2CSC3=C(C#N)C(c4cccc(OC)c4OC)CC(=O)N3C2)cc1 (configuration not stated) | 6% | -20% | 57% | 1% | 8% | -10%
O=C(N/N=C/c1ccco1)c1cccc(N2CCCC2=O)c1 | -33%[57.1 µM] | -7% | ? | ? | ? | -7%
Cc1ccc(-c2csc(/C(C#N)=C(\O)CCl)n2)cc1 | -22% | 51% | ? | ? | 45µM* | -18%
COCCn1c(SCC(=O)NCc2ccco2)nc2cccnc21 | -16% | -1% | ? | 45µM* | ? | -21%
O=C(O)c1cccc(N2C(=O)C3C4C=CC(C4=C(c4ccccc4)c4ccccc4)C3C2=O)c1 (configuration not stated) | -4%[57.1 µM] | -4% | 27% | 50µM* | -7% | -9%
NC(=O)c1ccc(N=Nc2c(O)c3ccccc3[nH]c2=O)cc1 | nt | nt | nt | 33% | nt | nt
O=C(O)CN1C(=O)/C(=C\c2ccccc2OCc2ccc(Cl)cc2)SC1=S | -31% | ? | 45% | ? | 79µM* | -20%
C=C1C(C2(C)C=CC(=O)C(C)(C)C2CC(=O)OC)CC[C@@]2(C)C(c3ccoc3)OC(=O)C3OC132 (some centres not stated) | nt | nt | nt | nt | nt | -6%[60.1 µM]
O=C(Nc1ccc(Br)cc1F)c1cnn2c1NC(=C1CC1)C=C2C(F)F | nt | 9% | ? | nt | nt | 32µM*
O=C(NCCc1ccc(Cl)cc1)c1cc2c(s1)-c1ccccc1OC2 | nt | -14% | 89µM* | 35µM* | -9% | ?
c1ccc(Nc2nc(-c3ccoc3)nc3ccccc23)cc1 | nt | nt | nt | nt | nt | -19%[60.1 µM]
S=C(Nc1ccc(N2CCOCC2)cc1)Nc1ccc2nc(-c3ccco3)c(-c3ccco3)nc2c1 | -35%[11.6 µM] | -21% | 2µM* | 2% | ? | ?
Clc1cccc(-n2ncc3c(NC4CCCCC4)ncnc32)c1 | nt | 5% | -5% | -1% | -19% | -2%[60.1 µM]
COc1ccc(NC(=O)CSc2nnc(-c3ccco3)n2C)cc1 | 8% | -13% | 16% | 8% | -11% | -25%
